This is one part of a sample in which hits are shown more often than they occur.
Pf Dd2 growth: Plasmodium falciparum Dd2 growth inhibition; Potency, µM (top dose mostly 28.9 µM), most hits filed as inhibitors; P. falciparum Dd2 growth, SYBR Green, 72 h; 4.3% of 120,000 active; AID 1347417; active means well fitted inhibition curve with a large enough effect; further: nearly all actives have a fitted effect of over 65% in size
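Infected erythrocytes (Dd2, 0.3% parasitemia, 2.5% hematocrit final) are added to compound in RPMI-1640/Albumax II medium, grown 72 h at 37C in low oxygen, then lysed with saponin/Triton-X containing SYBR Green and read by fluorescence.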
Each line names hits and unclear results; the compound was inactive in the other large screens.

CC(=O)N1CCC(N2CC3(C2)C(=O)N(Cc2ccccc2Cl)C(=O)[C@@H]2C[C@@H](O)CN23)CC1	Pf Dd2 growth 7.08µM
COc1ccc(C(=O)NCC(=O)N2CCCCCCNC(=O)CC2c2ccccc2)cc1F (stereo not drawn)	none
CCC1Oc2ccc(NC(=O)C3CCCC3)cc2CN(Cc2ccccc2Cl)C1=O (stereo not drawn)	none
Cc1noc(C)c1[S+](=O)([O-])N1CCC2(C1)N=C(c1ccncc1)C(=O)N2 (stereo not drawn)	none
CCOC(=O)C1=C(C)N=C2SC=C(CC(=O)NCC3CCCO3)N2C1c1ccc(Cl)cc1 (stereo not drawn)	Pf Dd2 growth 2.2µM
O=C1CCN(C(=O)Cc2ccccc2)CCCC(CO)CCN1 (stereo not drawn)	none
O=C(Cn1c2ncccc2c(=O)n1-c1ccccc1)NCc1ccccc1	none
O=C(c1ccc[nH]c1=O)N1CCC2(CC1)NC(=O)N(Cc1ccc(Cl)cc1)C2=O	none
Cc1cccc(NC(=O)CSc2nnc(C)c(=O)[nH]2)c1	none
Cc1ccc(-n2nc(C)c([C@@H]3C=C[C@@H](N)C3)c2C)cc1Cl	none
CCCCOc1ccc(C2=NC(c3cccs3)=Nc3ccc(OC)cc3N2)cc1	none
CN1C(=O)C(CC(=O)NCc2noc(-c3c(F)cccc3F)n2)N(C)C1=O (stereo not drawn)	none
COc1ccccc1NC(=O)N1CC(C(=O)NCC2CC2)CC(c2ccccc2)C1 (stereo not drawn)	none
Cn1cc(-c2ccc(F)c(Cl)c2)c2nc(CO)cn2c1=O	none
CC(C)NC(=O)CN1C(=O)NC2(CCC(C(C)(C)C)CC2)C1=O (stereo not drawn)	none
O=C(Nc1ccccc1F)C(Cc1ccccc1)n1cccc1 (stereo not drawn)	none
Cc1cc(C(=O)N2CC3CC(C2)[C@H]2CCCC(=O)N2C3)no1 (stereo partly drawn)	none
CCOc1cc(=O)n2c(c1C(=O)Nc1cc(C)ccc1C)CCCC2	none
COc1ccc(C(=O)NCC(c2ccc(Cl)cc2)N2CCCCC2)cc1 (stereo not drawn)	none
CCN1c2cc(C(=O)NCc3ccc(SC)cc3)ccc2C(=O)N2CCCCC21 (stereo not drawn)	none
CCN(CC)C[C@H]1O[C@H](Cc2cc(-c3ccc(F)cc3)on2)CC[C@@H]1O	Pf Dd2 growth 7.1µM
Cc1ccccc1-c1nccn2c(C3CN(Cc4ccccc4O)C3)ncc12	Pf Dd2 growth 0.35µM
Fc1cccc(CN2CCC(Oc3ccc(-c4noc(C5CC5)n4)cc3)C2)c1 (stereo not drawn)	none
CC(C)(C)CN1CCNC(=O)C1CC(=O)O (stereo not drawn)	none
Cc1ccc(-n2c3c(c(=O)[nH]c2=O)C(NS(=O)(=O)c2ccc(C)cc2)(C(F)(F)F)C(=O)N3)cc1 (stereo not drawn)	none
COCCn1ccc2c(C3=CCOCC3)nc(-c3cccc(O)c3)cc21	none
CN(CCc1ccccn1)C(=O)[C@@]12CCCC[C@H]1N(C)C(=O)CC2	none
COCCn1ncc(N2CCC(C(=O)N(C)CC(=O)Nc3ccc(F)cc3)C2)cc1=O (stereo not drawn)	none
Cc1ccc(Cc2c(C)nc3nc(SCC(=O)NC(C)c4ccccc4)nn3c2C)cc1 (stereo not drawn)	none
O=C(NC1CC1)[C@@H]1CN(Cc2ccc(OC(F)(F)F)cc2)C[C@H]1CO	Pf Dd2 growth 13µM
CN1CCCC2(CC1)CCN(C(=O)CC13CC4CC(CC(O)(C4)C1)C3)CC2	none
COc1ccc(-c2nnc([C@H]3CCN(S(=O)(=O)Cc4ccccc4)C3)o2)cc1	Pf Dd2 growth 10µM
N#Cc1ccc(CN2CCCC3(CNc4ccccc4[S+](=O)([O-])N3)C2)cc1 (stereo not drawn)	none
CC(=O)c1ccc(N2CCN(c3ncnc4c3cnn4C)CC2)cc1	none
CN(C(=O)CN1CCOCC1)C1CCc2nn(C)c(=O)n2CC1 (stereo not drawn)	none
COc1cc(=O)n2c(c1C(=O)Nc1ccc(Br)cc1F)CCCC2	none
CCCN(CC1CCOC1)C(=O)c1ccccc1Br (stereo not drawn)	none
O=C(OCc1ccccc1)N1CCOCC12CCN(Cc1ccncc1)CC2	none
CCNC(=O)N1CCCCCNC(=O)CC1c1ccccc1 (stereo not drawn)	none
Cc1c(C(=O)Nc2ccccc2Cl)oc2ccc(S(=O)(=O)N3CCCCC3)cc12	none
Cc1ccccc1-n1c(/C=C/c2c(C)[nH]c3ccccc23)nc2ccccc2c1=O	Pf Dd2 growth 3.16µM
CC1=C[C@@H](CNC(=O)c2ccccc2)[C@H](C(C)C)C[C@H]1Cc1nnc(-c2cncn2C)o1	none
O=C(NCc1cnccn1)c1ccc(-c2ncc3cnc(C4=CCOCC4)cn23)cc1	none
Clc1ccc(CCNC(c2nnc(-c3ccccc3)o2)c2ccccc2Cl)cc1 (stereo not drawn)	Pf Dd2 growth 11.2µM
Cc1n[nH]c(C)c1CNC(=O)C1CCN(c2cn[nH]c(=O)c2)C1 (stereo not drawn)	none
CC(=O)NC[C@H]1O[C@H](Cc2cc(CN3CCN(c4ccccc4)CC3)on2)CC[C@@H]1O	none
COc1cccc(C(=O)N2CCC(C(NC(=O)c3ccccc3)C(=O)NCc3ccco3)CC2)c1 (stereo not drawn)	Pf Dd2 growth 8.9µM
CCOC(=O)c1c(NC(=O)CSc2cn(CCNC(=O)c3ccc(OCC)cc3)c3ccccc23)sc2c1CCC2	none
COC(=O)c1ccc2c(c1)sc(=NC(=O)c1ccc(S(=O)(=O)N3CCCCC3)cc1)n2C	none
Cc1ccc2c(n1)N(C)[C@H](CO)CCN(Cc1ccc(F)cc1)C2	none
COc1ccc(-c2ccc(C(=O)N[C@H](c3ccccn3)C3CC(O)C3)o2)cc1 (stereo partly drawn)	none
CCOc1ccc(-c2noc(CSc3nnc(Cc4ccccc4)n3-c3cccc(C)c3)n2)cc1	Pf Dd2 growth 10µM
Cc1noc2c(NC(C)C)cc(-c3cccc(C(F)(F)F)c3)nc12	none
CCS(=O)(=O)N(C1CC1)C1CCOC2(CCN(C(=O)c3cccc(F)c3)CC2)C1 (stereo not drawn)	none
Cc1ccc2c(=O)cc(C(=O)Nc3ccc(S(=O)(=O)N4CCCC(C)C4)cc3)oc2c1C (stereo not drawn)	none
O=C(c1ccccc1)N1CCOCC12CCN(Cc1ccc3[nH]ccc3c1)CC2	none
O=C(NC1CCCC1)N1CCC2(CC1)CC(N(C(=O)c1ccccc1)C1CC1)CCO2 (stereo not drawn)	none
OC1(CN2CCCN(c3nc4ccccc4s3)CC2)CNCCOC1 (stereo not drawn)	Pf Dd2 growth 8.9µM
O=[S+]([O-])(c1ccccc1)N1CC2(CCCN2Cc2cccnc2)Cc2ccccc21 (stereo not drawn)	Pf Dd2 growth 11µM
CNC(=O)c1cc[nH]c1C1CCCN(C(=O)c2ccc(C)[nH]c2=O)C1 (stereo not drawn)	none
Cc1cc(C)cc(NC(=O)c2ccc3c(c2)N(C)C2CCCCCN2C3=O)c1 (stereo not drawn)	none
CCOc1ccc(NC(=O)Cn2c(C)cc3nc4n(c(=O)c32)CCCCC4)cc1	none
Cc1ccc(Cl)cc1N1CCN(C(=O)c2cc3c(=O)n(C)c4ccccc4c3s2)CC1	none
O=C(O)[C@]12CN(Cc3ccncc3)C[C@H]1CN(C1CCOCC1)C2	none
N#Cc1c(Nc2cccc(F)c2)sc(C(=O)c2ccc(Cl)cc2)c1N	none
O=C(COc1ccccc1)N1CCC2(CC1)CC(N(Cc1ccccc1)C1CC1)CCO2 (stereo not drawn)	Pf Dd2 growth 3.2µM
Cc1ccc2cc(CCC(=O)NCCCN(C)C)c(=O)[nH]c2c1	none
COC[C@@H]1CN(C(=O)c2ccc(OC)nc2OC)C[C@H]1c1ccncc1	none
CCCOc1ccc(C2c3c(-c4c(C)cc(C)cc4O)n[nH]c3C(=O)N2CCO)cc1 (stereo not drawn)	none
Cc1cn2nc(C(=O)N3CCN(C(=O)c4ccco4)CC3)cc2c(N2CCCC2)n1	none
CCc1cccc(NC(=O)c2ccc3c(c2)N(C)C2CCCN2C3=O)c1 (stereo not drawn)	none
CCOC(=O)CCNC(=O)N1CCCC(c2nc(-c3cnccn3)no2)CCNC(=O)CC1 (stereo not drawn)	none

Screening data deposited in PubChem by National Center for Advancing Translational Sciences (NCATS).
